Data on five molecules can be found in PubChem BioAssay.

Activity calls are given as the source filed them.

The test system of experiment [1] is Plasmodium falciparum Sir2 (PF13_0152, Sir2A). As to the kind of experiment: Plasmodium falciparum Sir2A binding compounds – biochemical, small-molecule microarray, 635 nm fluorescence, primary screen (AID 1098).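 Note: score merges spot fluorescence intensity with its signal-to-noise ratio.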 Conditions: fluorescence 635 nm, higher = more signal.
Experiment [2] can be described thus: probe aDKK1 binding to arrayed compounds – biochemical, biotinylated probe, 635/667 nm fluorescence, primary screen (AID 1099).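 Note: score merges 667nm spot fluorescence with signal to noise across triplicate slides.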 The note with it: small-molecule microarray, higher = more signal.
Experiment [3] is described as follows: probe aCHRDL2 binding to arrayed compounds – biochemical, biotinylated probe, 635/667 nm fluorescence, primary screen (AID 1100). The note with it: small-molecule microarray, higher = more signal.
A short description of experiment [4]: change in splice reporter luminescence, either direction, cell-based, HEK293, spliceosome inhibition project, primary screen (AID 1101).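 Note: HEK293 cells carrying a splicing-competent luciferase reporter gene; test concentration not given here.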 Conditions: HEK293 splicing luciferase reporter, 24 h, higher = more signal, called active from +8 up or from −8 down.
The target in experiment [5] is Fibroblast growth factor 10 (Homo sapiens) (UniProt O15520). Put plainly: compounds binding fibroblast growth factor 10 – biochemical, small-molecule microarray, 635 nm fluorescence, primary screen (AID 1102). The note with it: FGF10 binding, fluorescence 635 nm, higher = more signal.
The test system of experiment [6] is glycogen synthase kinase-3 (GSK3A per assay name; protocol says GSK3B). Put plainly: compounds binding glycogen synthase kinase-3 – biochemical, small-molecule microarray, 635 nm fluorescence, GSK3A, primary screen (AID 1103). Note: the record names both GSK3A and GSK3B. The note with it: fluorescence 635 nm, higher = more signal.
Experiment [7] has as its target Epidermal growth factor receptor (Homo sapiens) (UniProt P00533). Put plainly: compounds binding epidermal growth factor receptor – biochemical, small-molecule microarray, 635 nm fluorescence, primary screen (AID 1104).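 Note: score merges 667 nm emission intensity with spot signal to noise over triplicate slides.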 Conditions: EGFR binding, higher = more signal.
The target of experiment [8] is Follistatin-related protein 3 (Homo sapiens) (UniProt O95633). Put plainly: compounds binding follistatin-related protein 3 – biochemical, small-molecule microarray, 635 nm fluorescence, primary screen (AID 1105).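 Note: score merges emission near 667 nm and signal to noise per printed spot across three slides.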 Conditions: FSTL3 binding, higher = more signal.
Experiment [9] has as its target Dickkopf-related protein 1 (Homo sapiens) (UniProt O94907). As to the kind of experiment: small molecules binding DKK1 protein – biochemical, small-molecule microarray, 635 nm fluorescence scan, primary screen (AID 1106).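 Note: score merges emission near 667 nm with signal to noise over three replicate slides.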 Conditions: higher = more signal.
The test system of experiment [10] is Inhibin beta A chain (activin A). As to the kind of experiment: small molecules binding activin A – biochemical, small-molecule microarray, 635 nm fluorescence scan, primary screen (AID 1107).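 Note: mouse activin A protein probed at 4.33 µg/mL on printed slides; score merges bound-protein fluorescence near 667 nm with spot signal-to-noise.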 The note with it: INHBA, higher = more signal.
Experiment [11] relates to Human papillomavirus type 1a protein E7 (residues 44-93). As to the kind of experiment: small molecules binding HPV E7 44-93 – biochemical, small-molecule microarray, residues 44-93, 635 nm fluorescence, primary screen (AID 1108).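 Note: E7 fragment applied at 1 µg/mL in TBST for 1 h at 4 C; score combines spot fluorescence with its signal to noise ratio.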 Conditions: fluorescence 635 nm, higher = more signal.
A short description of experiment [12]: hepatitis C replication reporter changes, two-sided – Huh7 cells, luciferase reporter, HCV replication inhibitor project, primary screen (AID 1109).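 Note: huh7 hepatoma cells harbouring a luciferase neomycin HCV replicon reporter; luciferase luminescence as measure of HCV replicon replication; test concentration not given here.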 Conditions: Huh7 HCV replicon luciferase reporter, 48 h; higher = more signal.
Experiment [13] deals with Left-right determination factor 2 (Homo sapiens) (UniProt O00292). Put plainly: small molecules binding LEFTY2 protein – biochemical, small-molecule microarray, 635 nm fluorescence scan, primary screen (AID 1110). Conditions: higher = more signal.
Experiment [14] deals with Calmodulin-1 (Homo sapiens) (UniProt P0DP23). Put plainly: small molecules binding calmodulin-1 with EGTA – biochemical, small-molecule microarray, Cy5-labelled CALM1, profiling panel (AID 1111).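 Note: labelled calmodulin applied in Tris saline Tween buffer holding calcium plus EGTA and DTT.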 Conditions: Cy5-CALM1 binding fluorescence, higher = more signal.
Experiment [15] has the same target. As to the kind of experiment: small molecules binding Ca-loaded calmodulin-1 – biochemical, small-molecule microarray, Cy5-labelled CALM1, plus calcium, artefact control for SMM control-protein annotation, profiling panel (AID 1112).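 Note: score merges spot fluorescence with signal to noise from triplicate slides.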 Conditions: Cy5-CALM1 binding fluorescence, higher = more signal.
Experiment [16] can be described thus: probe aWnt5a binding to arrayed compounds – biochemical, biotinylated probe, 635/667 nm fluorescence, primary screen (AID 1113).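 Note: score merges 667 nm fluorescence intensity with signal-to-noise per printed feature.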 The note with it: small-molecule microarray, higher = more signal.
Experiment [17] in a line: probe aShh binding to arrayed compounds – biochemical, biotinylated probe, 635/667 nm fluorescence, primary screen (AID 1114).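 Note: probe is biotin-labelled aShh protein from a stem cell growth factor screen; measures binding of labelled protein to compounds printed on the slide; score merges feature fluorescence at 667 nm with signal-to-noise.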 The note with it: small-molecule microarray, higher = more signal.
Experiment [18] is described as follows: probe aNog binding to arrayed compounds – biochemical, biotinylated probe, 635/667 nm fluorescence, primary screen (AID 1115).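 Note: probe is biotinylated aNog protein used at 0.15 µg/mL for 1 h at 4 C; z-score combines 667 nm fluorescence of each spot with its signal to noise.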 The note with it: small-molecule microarray, higher = more signal.
Experiment [19] deals with Torsin-1A-interacting protein 1 (Homo sapiens) (UniProt Q5JTV8). As to the kind of experiment: compound microarray binding of lysate hLAP1 – cell lysate, small-molecule microarray, COS7 lysate, 635/667 nm fluorescence, primary screen (AID 1116). The note with it: 635 nm fluorescence, higher = more signal.
Experiment [20] has as its target Alpha-bungarotoxin (Bungarus multicinctus) (UniProt P60615). As to the kind of experiment: compounds binding labelled alpha-BTX control protein – biochemical, small-molecule microarray, Alexa647 label, 635/667 nm fluorescence, artefact control for SMM control protein annotation, profiling panel (AID 1117). The note with it: alpha-BTX-A647 binding fluorescence, higher = more signal.

Torsin-1A-interacting protein 1 (Homo sapiens), sequence (Q5JTV8 whole entry, looked up): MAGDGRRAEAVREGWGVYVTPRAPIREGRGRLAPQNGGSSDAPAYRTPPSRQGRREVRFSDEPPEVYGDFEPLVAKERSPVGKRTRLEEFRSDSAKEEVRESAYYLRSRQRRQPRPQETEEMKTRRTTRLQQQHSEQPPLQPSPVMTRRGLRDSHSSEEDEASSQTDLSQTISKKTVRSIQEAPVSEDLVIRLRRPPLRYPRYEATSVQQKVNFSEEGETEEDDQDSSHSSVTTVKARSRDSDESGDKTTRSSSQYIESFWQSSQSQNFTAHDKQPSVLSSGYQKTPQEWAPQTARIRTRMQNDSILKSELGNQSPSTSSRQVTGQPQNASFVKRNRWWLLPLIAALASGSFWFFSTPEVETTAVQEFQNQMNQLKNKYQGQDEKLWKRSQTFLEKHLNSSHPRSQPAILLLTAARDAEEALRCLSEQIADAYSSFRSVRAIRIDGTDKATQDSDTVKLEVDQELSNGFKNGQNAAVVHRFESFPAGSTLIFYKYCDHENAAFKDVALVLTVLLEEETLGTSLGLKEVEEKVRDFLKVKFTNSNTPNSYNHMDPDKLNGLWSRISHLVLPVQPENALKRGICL
Alpha-bungarotoxin (Bungarus multicinctus), sequence (P60615 whole entry, looked up): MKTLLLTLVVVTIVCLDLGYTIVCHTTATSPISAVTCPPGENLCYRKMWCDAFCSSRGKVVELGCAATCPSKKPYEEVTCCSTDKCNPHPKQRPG
Epidermal growth factor receptor (Homo sapiens), sequence (P00533 whole entry, looked up): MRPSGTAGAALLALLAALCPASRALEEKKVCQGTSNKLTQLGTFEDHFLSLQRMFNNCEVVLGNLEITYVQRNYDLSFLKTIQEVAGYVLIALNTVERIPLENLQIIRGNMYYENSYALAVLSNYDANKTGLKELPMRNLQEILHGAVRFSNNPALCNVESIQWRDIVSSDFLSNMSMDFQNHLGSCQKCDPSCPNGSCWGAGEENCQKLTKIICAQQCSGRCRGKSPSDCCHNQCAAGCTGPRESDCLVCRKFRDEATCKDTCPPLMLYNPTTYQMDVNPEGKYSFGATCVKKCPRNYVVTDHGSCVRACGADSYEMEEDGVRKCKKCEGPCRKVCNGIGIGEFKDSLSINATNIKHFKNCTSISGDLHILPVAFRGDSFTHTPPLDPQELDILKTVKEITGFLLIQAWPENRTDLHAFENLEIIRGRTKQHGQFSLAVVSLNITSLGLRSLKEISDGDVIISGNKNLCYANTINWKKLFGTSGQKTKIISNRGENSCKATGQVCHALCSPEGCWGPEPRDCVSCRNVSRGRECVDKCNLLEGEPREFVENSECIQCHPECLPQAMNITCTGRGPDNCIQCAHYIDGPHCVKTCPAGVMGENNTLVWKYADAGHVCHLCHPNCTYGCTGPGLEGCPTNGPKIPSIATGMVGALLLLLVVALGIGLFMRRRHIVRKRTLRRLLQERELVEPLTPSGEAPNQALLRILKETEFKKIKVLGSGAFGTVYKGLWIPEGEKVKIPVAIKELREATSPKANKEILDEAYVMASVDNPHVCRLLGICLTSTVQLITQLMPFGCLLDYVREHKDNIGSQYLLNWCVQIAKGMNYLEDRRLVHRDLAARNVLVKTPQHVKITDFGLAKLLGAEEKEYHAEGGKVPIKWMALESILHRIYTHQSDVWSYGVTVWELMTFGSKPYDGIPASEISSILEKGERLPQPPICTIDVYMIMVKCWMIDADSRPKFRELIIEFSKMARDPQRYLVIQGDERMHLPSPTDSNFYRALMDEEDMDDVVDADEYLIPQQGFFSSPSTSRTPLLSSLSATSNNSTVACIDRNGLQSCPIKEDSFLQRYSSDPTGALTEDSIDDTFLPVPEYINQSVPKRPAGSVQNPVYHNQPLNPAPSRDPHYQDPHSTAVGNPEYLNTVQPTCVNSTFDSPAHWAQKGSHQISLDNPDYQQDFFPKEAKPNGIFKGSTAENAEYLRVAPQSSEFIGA
Fibroblast growth factor 10 (Homo sapiens), sequence (O15520 whole entry, looked up): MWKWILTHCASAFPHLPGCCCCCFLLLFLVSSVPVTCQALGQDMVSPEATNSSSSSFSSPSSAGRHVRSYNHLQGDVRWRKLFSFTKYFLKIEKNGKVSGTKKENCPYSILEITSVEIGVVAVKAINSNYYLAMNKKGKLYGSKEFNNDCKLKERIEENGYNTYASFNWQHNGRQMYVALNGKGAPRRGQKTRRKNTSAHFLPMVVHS
Dickkopf-related protein 1 (Homo sapiens), sequence (O94907 whole entry, looked up): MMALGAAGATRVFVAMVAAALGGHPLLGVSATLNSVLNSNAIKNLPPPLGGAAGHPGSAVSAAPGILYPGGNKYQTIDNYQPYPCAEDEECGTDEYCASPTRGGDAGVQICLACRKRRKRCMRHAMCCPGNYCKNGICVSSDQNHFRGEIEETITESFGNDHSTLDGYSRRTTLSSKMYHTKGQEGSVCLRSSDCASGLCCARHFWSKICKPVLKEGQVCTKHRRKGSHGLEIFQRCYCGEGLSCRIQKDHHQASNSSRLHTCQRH
Left-right determination factor 2 (Homo sapiens), sequence (O00292 whole entry, looked up): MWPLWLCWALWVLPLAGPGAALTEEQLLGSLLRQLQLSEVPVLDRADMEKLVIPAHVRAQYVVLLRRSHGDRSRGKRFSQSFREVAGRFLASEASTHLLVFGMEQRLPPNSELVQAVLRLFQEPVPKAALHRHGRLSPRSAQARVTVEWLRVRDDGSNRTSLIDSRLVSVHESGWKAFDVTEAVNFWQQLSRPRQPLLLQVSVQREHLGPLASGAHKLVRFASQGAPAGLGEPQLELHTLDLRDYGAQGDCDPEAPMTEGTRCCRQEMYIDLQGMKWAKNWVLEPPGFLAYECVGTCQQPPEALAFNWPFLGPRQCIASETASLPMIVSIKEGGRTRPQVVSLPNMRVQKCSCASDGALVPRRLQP
Follistatin-related protein 3 (Homo sapiens), sequence (O95633 whole entry, looked up): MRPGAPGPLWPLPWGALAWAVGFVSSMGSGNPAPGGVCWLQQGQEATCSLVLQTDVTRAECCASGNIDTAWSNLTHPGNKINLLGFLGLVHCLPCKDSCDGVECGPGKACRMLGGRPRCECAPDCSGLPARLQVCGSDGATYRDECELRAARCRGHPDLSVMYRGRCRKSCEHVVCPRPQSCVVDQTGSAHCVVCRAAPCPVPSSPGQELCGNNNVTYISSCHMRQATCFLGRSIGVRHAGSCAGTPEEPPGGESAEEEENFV

Turning to `CCOC(=O)[C@H](CC(C)C)NC(=O)CCC1CC(OC(=O)NCc2cccc3ccccc23)CC2(CCCC(COC(=O)NCCc3ccccc3OC)O2)O1` (stereo not given in full), the composite z-score in experiment [1] was 0.766; in [2], -0.141; in experiment [3], -0.39; in experiment [5], 1; in experiment [6] it was 1.03; in [7] it was 0.387. Moreover, the composite z-score in experiment [8] was 0.866; in experiment [9] it was 0.555; in [10], 0.182; in experiment [11] it was 1.38; in experiment [13] it was 0.488; in experiment [14] it was 1.3. The composite z-score in experiment [15] was 0.371; in experiment [16], -0.124; in experiment [17], -0.214; in experiment [18] it was -0.335; in experiment [19], 0.607; in experiment [20], 0.588. Besides, the z-score in [4] is -0.139 (inactive); in experiment [12], -1.24.
In the case of `O=C1[C@H]2[C@H]3[C@H](O)[C@H](O)CC(=NO[C@@H]4O[C@H](CO)[C@@H](O)[C@H](O)[C@H]4O)[C@@H]3CC[C@H]2C(=O)N1c1ccc(F)cc1F`, the composite z-score is 0.406 in experiment [1]; -0.157 in experiment [2]; -0.445 in experiment [3]; 0.794 in [5]; 0.703 in experiment [6]; 0.541 in experiment [7]. For the same molecule, the composite z-score is 0.608 in experiment [8]; 0.451 in experiment [9]; -0.114 in experiment [10]; 0.343 in experiment [11]; 0.428 in experiment [13]; -0.364 in experiment [14]. Also, the composite z-score in experiment [15] is -0.561; in [16], -0.12; in experiment [17], 0.284; in experiment [18], -0.349; in experiment [19] it was 0.467; in experiment [20], 0.161. In addition, the results for the z-score in [4] and in experiment [12] were -0.244 (inactive) and 0.434, respectively.
For the molecule `CCOC(=O)NN=C1C[C@@H](O)[C@@H](O)[C@@H]2[C@@H]3C(=O)N(C(C)(C)C)C(=O)[C@@H]3CC[C@@H]12`, the composite z-score in experiment [1] is -0.241; in experiment [2] it was 0.166; in experiment [3] it was 0.599; in experiment [5] it was 0.34; in [6], -1.09; in [7], 0.43. Further, the composite z-score in experiment [8] was -1; in [9], -0.567; in experiment [10] it was -2.83; in experiment [11], -0.772; in experiment [13] it was 0.45; in experiment [14], -0.671. The composite z-score is -1.54 in experiment [15]; -0.278 in [16]; -0.75 in experiment [17]; 0.154 in experiment [18]; -0.48 in [19]; -0.772 in experiment [20]. The z-score in [4] was 0.172 (inactive); in [12], -0.529.
Consider `C=C(/C(=C/C[C@H](OC(=O)c1ccncc1)c1ccc(OCCO)cc1)c1cnc2ccccc2c1)C(C)C`, for which the composite z-score in [1] is 0.933; in experiment [2], -0.196; in [3] it was -0.163; in experiment [5], 1.61; in experiment [6], 1.07; in experiment [7], 1.07. For the same molecule, the composite z-score turned out to be 1.38 in experiment [8]; 0.856 in experiment [9]; 1.7 in [10]; 1.31 in experiment [11]; 1.06 in experiment [13]; 0.0481 in [14]. The composite z-score in experiment [15] is -0.708; in [16] it was 0.0324; in [17] it was 0.13; in [18] it was -0.338; in experiment [19], 2.24; in [20], 1.67. In addition, the z-score in [4] is 0.215 (inactive); in experiment [12], -2.01.
In the case of `CCOC(=O)C1=CC[C@H]2C(=O)N(CC)C(=O)[C@@H]12`, the composite z-score was 0.762 in experiment [1]; -0.146 in [2]; -0.242 in experiment [3]; 1.07 in experiment [5]; 0.947 in experiment [6]; 0.0746 in [7]. In addition, the composite z-score in [8] was 0.933; in experiment [9], 0.0851; in experiment [10], 0.666; in [11] it was 1.19; in experiment [13], 0.444; in experiment [14], -0.322. In addition, the composite z-score in [15] is -0.485; in experiment [16] it was -0.0236; in experiment [17] it was 0.329; in experiment [18], -0.0184; in experiment [19], 0.184; in experiment [20], 0.431. Also, the z-score in [4] is -0.253 (inactive); in [12], -2.13.
